Lassa entry inh – inhibitors of Lassa virus binding or cell entry; Lassa virus pseudotype entry inhibition, cell reporter; Potency, µM (titrated, usually from 37.9 µM), without a hit: at the top dose activity change, negative = inhibition, most hits filed as inhibitors; 1.2% of 300,000 active; AID 540256; calls by dose curve; tested in HEK293 cells; further: potency means the concentration at half of the fitted maximal effect; on the % scale 0 is the no-effect control and ±100 the full control effect; nearly all actives have a fitted effect of over 50% in size
Pf growth 96h – P. falciparum growth inhibition at 96 hour, primary screen for plastid delayed-death inhibitors; 6.9% of 320,000 active; P. falciparum luciferase reporter growth, 96 h; Potency, µM (highest dose often 28.7 µM), without a hit: at the top dose activity change, negative = inhibition, actives largely listed as inhibitors; AID 504834; further: potency means the concentration at half of the fitted maximal effect; on the % scale 0 is the no-effect control and ±100 the full control effect
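Luminescence readout: decreased luciferase signal marks inhibited growth of reporter-expressing P. falciparum in infected red cells (2% hematocrit, 0.05% parasitemia final), exposed to compound two generations (96 h, 37 C, 5% CO2).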
Marburg entry inh – Marburg virus entry inhibition | Potency, µM (highest dose often 37.8 µM), for inactives: at the top dose activity change, negative = inhibition, actives largely listed as inhibitors | 1.8% of 300,000 active | Marburg virus pseudotyped entry inhibition, cell reporter; calls by dose curve; tested in HEK293 cells; further: potency means the concentration at half of the fitted maximal effect; on the % scale 0 is the no-effect control and ±100 the full control effect
Shiga inhibitor – blocks Shiga toxin action in Vero cells; Vero cells, Shiga toxin protein synthesis inhibition reporter; inhibition, % at 38.7 µM; 9.2% of 290,000 active; AID 2315; in the data active means inhibition mostly above about 28%, no sharp cut-off; inactive means mostly below about 43%; further: 0% is about no effect
Pf growth 48h – inhibits P. falciparum growth in the first generation, 48 h | P. falciparum luciferase growth in erythrocytes, 48 h | Potency, µM (top dose mostly 28.7 µM), for the others: at the highest dose activity change, negative = inhibition, usual class: inhibitors | 5.9% of 310,000 active | AID 504832; further: potency means the concentration at half of the fitted maximal effect; on the % scale 0 is the no-effect control and ±100 the full control effect
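Read-out is firefly luciferase luminescence from an integrated reporter in P. falciparum, so falling signal marks reduced parasite growth. Infected erythrocytes were at 2% hematocrit and 0.1% parasitemia (final) in Albumax-supplemented RPMI 1640.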
Cycloheximide cs – counter-screen for Shiga toxin inhibitors: cycloheximide protein synthesis inhibition. AID 2314. cell reporter, cycloheximide protein synthesis inhibition counterscreen. 12% of 300,000 active. max response, %; in the data active means max response mostly above about 13%, no sharp cut-off; inactive means mostly below about 14%; further: read at 38.3 µM for the half of the compounds with a filed dose; 0% is about no effect
* = called active by the depositor; ? = inconclusive; . = no result shown; [ ] = dose if it differs, or a comment. Compounds with a hit are over-represented: about 19% of the library has one in this group of screens. Unless noted, the call rests on the fitted dose curve; in most records, active means well fitted inhibition curve with a large enough effect; inconclusive means small, poorly fitted or top-dose-only effect, or another doubt; inactive means no such curve, though single readings can be large or run the other way.

SMILES	Lassa entry inh	Pf growth 96h	Marburg entry inh	Shiga inhibitor	Pf growth 48h	Cycloheximide cs
COc1cc2c(cc1OC)n(CC(=O)NC1CCCCCC1)n1c(C)cc(=O)nc21	.	5.9µM*	.	-4	19%	14
Cc1ccc(C(=O)CCCn2nnc(-c3cccnc3)n2)cc1C	6%	?	0%	-10	7%	-2
COc1ccc(-n2nc(C(=O)O)nc2-c2ccccc2)cc1	?	.	-15%	-8	14%	-4
Clc1ccccc1Oc1cnc2ccccc2n1	0%	-21%	9%	22	2.6µM*	16
COc1ccc(CNc2cccc(F)c2)cc1Br	14%	-23%	-7%	33	.	14
CCOCCCNC(=O)c1c[nH]c2ccc(S(=O)(=O)Nc3cccc(OC)c3)cc2c1=O	-15%	?	14%	23	?	1
Cc1ccc(Cl)cc1NS(=O)(=O)c1ccc2c(c1)NC(=O)CCS2	2%[46.1 µM]	.	.	.	.	.
CN1C2CCC1CC(OC(c1ccccc1)c1ccc(Cl)cc1)C2 (stereo unspecified)	.	9%	3.2µM*	.	4.8µM*	.
COC(=O)Cc1cc(=O)[nH]c(/N=C(\N)Nc2ccccc2)n1	0%	70%	-7%	19	.	0
COc1ccc(OC)c(-n2c(-c3ccc(S(C)(=O)=O)cc3)cc(C=O)c2C)c1	3%	?	?	16	12µM*	2
COc1ccccc1N1C(=O)S/C(=C\c2ccc(C)s2)C1=O	.	-27%	.	28*	30%	22*
COc1ccc(C(=O)NC(=S)Nc2nnn(C)n2)cc1	6%	31%	?	-4	5%	-2
COc1ccccc1CNC(=O)c1ccccc1C(=O)NC(CC(C)C)C(=O)NCc1ccccc1OC (stereo unspecified)	.	?	.	-4	1%	15
C=CCN1C[C@@H](C)N([C@H](c2ccc(C(=O)N(CC)CC)cc2)c2cccc(OC)c2)C[C@@H]1C	?	.	16µM*	.	.	.
CCOc1ccc(S(=O)(=O)N(C)c2ccc(OCC(=O)Nc3ccc4[nH]c(=O)[nH]c4c3)cc2)cc1	-15%	8%	10%	-11	?	1
Cc1ccc(NS(=O)(=O)c2ccc(C(=O)NC3CCN(Cc4ccccc4)CC3)cc2)cc1	11µM*	.	?	.	.	.
CCOC(=O)c1c(-c2ccc(OC)cc2)csc1NC(=O)COc1ccc2c(C)cc(=O)oc2c1	-6%	-19%	0%	-12	13%	2
Cc1ccc(-c2nnc(N3CCN(c4ccccn4)CC3)c3ccccc23)cc1	?	-9%	?	-6	13µM*	-2
C[C@]12CCC3[C@@H](CCC4=CC(=O)CC[C@@]43C=O)C1CCC2=O (stereo partly specified)	.	-8%	-1%	-4	?	-3
FC(F)Oc1ccccc1/C=N/Nc1nc2ccccc2o1	0%	130%	14%[46.1 µM]	74*	77%	44*
Cc1onc(-c2ccccc2)c1C(=O)NCc1cccs1	-12%	-68%	-8%[46.1 µM]	-9	.	7
CN(C)[C@@H]1C(=O)C(C(N)=O)=C(O)[C@]2(O)C(=O)C3=C(O)c4c(O)ccc(Cl)c4[C@H](O)[C@H]3C[C@@H]12	.	3.4µM*	.	.	6.7µM*	.
CCn1c(COc2cccc(C)c2C)nnc1SCC(=O)N1CCN(c2ccc(OC)cc2)CC1	?	9.3µM*	-24%	1	?	-1
CCOCCCNC(=O)Cn1nc(CC)n2c(cc3c(OC)cccc32)c1=O	.	.	11%[46.1 µM]	.	.	.
CCOc1c(Cl)cc(CNCC(C)C)cc1OC	3%	16%	2%	3	.	-3
SMILES	Lassa entry inh	Pf growth 96h	Marburg entry inh	Shiga inhibitor	Pf growth 48h	Cycloheximide cs
CC(C)CC(C(=O)N1CCc2ccccc2C1)N1C(=O)c2ccccc2C1=O (stereo unspecified)	5%	?	?	-11	.	2
COC(=O)c1ccccc1NC(=O)CSc1nnc(-c2ccoc2C)n1C	2%	?	12%	-16	-19%	8
O=C(CNC(=O)c1ccc(Br)cc1)c1ccccc1	.	264%	.	29*	95%	28*
NC(=O)C1(N2CCCCC2)CCN(C(=O)CSc2nc3ccccc3o2)CC1	-2%	.	?	.	.	.
COC(Cn1cc(C)c(=O)[nH]c1=O)OC	10%	-23%	25%	-8	6%	-5
CCN(CC)CCNC1=NCCn2c1cc1cc(OC)ccc12	8.2µM*	?	?	-16	.	-2
Cc1ccc(-n2c(C)cc(/C=C3\SC(=O)NC3=O)c2C)cc1	.	32%	.	83*	107%	32*

Compound activity from PubChem BioAssay.
